Screens as filed in PubChem BioAssay.
This is a sample that favours compounds with a hit; in the whole collection about 5.4% have one here.
rCAG binder: binders of r(CAG) RNA repeats, primary screen, biochemical, fluorescence. r(CAG) RNA repeat, TO-PRO-1 dye displacement fluorescence. inhibition, % at 3 µM. AID 651821, 2012. hit rate 1.3% among 370,000;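 active means inhibition above the plate cutoff, the mean of all test compounds on that plate plus 3 SD, cut at about 35% in these data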;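 further: 0% = DMSO alone and 100% = 100 µM mitoxantrone as full dye displacement; higher means more dye released from RNA so lower well fluorescence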
APOBEC3A inh: APOBEC3A ssDNA deaminase inhibitors, primary screen, selectivity assay for APOBEC3G inhibitor project, biochemical, FAM/TAMRA oligo cleavage fluorescence. DNA dC->dU-editing enzyme APOBEC-3A (Homo sapiens), P31941. recombinant A3A, FAM/TAMRA ssDNA deamination fluorescence. inhibition, % at 20 µM. hit rate 0.41% among 330,000;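 active means at least 40% inhibition at 20 µM here, with at most 30% in a related deaminase screen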;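 further: plate controls were A3A with DMSO for no effect and wells lacking A3A enzyme for full effect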
Target sequence (P31941 whole entry, looked up): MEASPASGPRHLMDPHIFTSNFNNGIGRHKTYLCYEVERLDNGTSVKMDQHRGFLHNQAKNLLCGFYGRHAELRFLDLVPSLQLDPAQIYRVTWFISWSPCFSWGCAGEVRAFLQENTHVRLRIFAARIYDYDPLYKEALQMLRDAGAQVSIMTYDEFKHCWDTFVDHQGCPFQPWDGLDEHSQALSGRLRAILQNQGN
PHOSPHO1 block: PubChem AID 1565; hit rate 1.1% among 290,000; Phosphoethanolamine/phosphocholine phosphatase (Homo sapiens), Q8TCT1; recombinant PHOSPHO1, absorbance phosphatase assay; inhibition, % at 13.3 µM; in the data active means inhibition above about 60%
aDG glyco up: activators of alpha-DG glycosylation, primary screen, uHTS, Pro5-aDG cells, AlphaScreen. alpha-DG glycosylation AlphaScreen (IIH6); 0% Pro5, 100% B10-LARGE cell signal. activation, % at 10 µM. hit rate 0.22% among 360,000;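 active means activation of at least 8% versus controls, or a plate z-score of at least 8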;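 further: Pro5 are CHO cells carrying HIG-tagged alpha-DG that lacks glycosylation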
ALR H2O2 inh: inhibitors of human ALR sulfhydryl oxidase, primary screen, biochemical, H2O2 detection, HRP-luminol luminescence, single point | FAD-linked sulfhydryl oxidase ALR (Homo sapiens), P55789 | purified ALR, DTT oxidation | inhibition, % (concentration not given with the values) | hit rate 3.8% among 290,000 | AID 485317, 2010;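 active means mean replicate inhibition above about 79%, with every replicate also reaching it, limit read from the data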
Target sequence (P55789 whole entry, looked up): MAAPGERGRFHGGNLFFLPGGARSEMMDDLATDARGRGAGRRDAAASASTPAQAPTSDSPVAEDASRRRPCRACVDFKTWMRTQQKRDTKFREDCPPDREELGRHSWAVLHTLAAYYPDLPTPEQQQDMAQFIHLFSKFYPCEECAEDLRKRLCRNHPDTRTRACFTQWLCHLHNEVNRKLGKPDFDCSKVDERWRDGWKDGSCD
APOBEC3G inh: APOBEC3G DNA deaminase inhibitors, primary screen, biochemical, fluorescence, single-stranded DNA substrate, uHTS; DNA dC->dU-editing enzyme APOBEC-3G (Homo sapiens), Q9HC16; recombinant A3G, ssDNA deamination FAM/TAMRA fluorescence; inhibition, % at 20 µM; hit rate 0.28% among 330,000; AID 493012, 2011;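 active means inhibition of at least 40% at 20 µM, with no more than 30% in the related APOBEC3A deaminase screen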;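 further: plate controls were DMSO wells with A3G for no effect and wells lacking A3G enzyme for full effect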
aDG conf: alpha-DG glycosylation enhancers, retest, confirmation, single concentration, Pro5-aDG cells | shares compounds with aDG glyco up | IIH6 AlphaLISA; scaled to LARGE-overexpressing B10 cells as 100% | activation, % at 10 µM (by protocol) | hit rate 17% among 600;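 active means activation of at least 7% in one or more replicates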;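 further: cells exposed to compound for two days before detection; 0% = DMSO-treated Pro5 cells and 100% = DMSO-treated B10-LARGE cells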
An asterisk follows results filed as active; nt = not tested or not shown.

SMILES | rCAG binder | APOBEC3A inh | PHOSPHO1 block | aDG glyco up | ALR H2O2 inh | APOBEC3G inh | aDG conf
CSc1ncccc1C(=O)Nc1ccc(OC(F)(F)F)cc1 | -1 | 3 | 2 | 1 | -21 | 1 | nt
CC1CCCCC1NC(=O)Cc1ccc(S(=O)(=O)N2CCOCC2)s1 (configuration not stated) | 2 | 3 | nt | 6.0* | -4 | -4 | -1
Cc1onc(-c2ccccc2)c1C(=O)N/N=C/c1ccc([N+](=O)[O-])s1 | 13 | -2 | -1 | 6.0* | -15 | -3 | 3
CN(N=Cc1ccc2c(c1)OCO2)C(=O)c1ccccc1N | 2 | nt | nt | nt | nt | nt | nt
Cc1ccccc1Cn1c(C)nc2ccccc21 | -4 | 8 | nt | 3.3* | -4 | 9 | 2
O=C(CSc1ccc(Cl)cc1)N/N=C/c1ccc([N+](=O)[O-])o1 | 15 | 3 | 15 | 3.2* | nt | 4 | -1
COc1cc(C#Cc2c(-c3cncn3C)n(C)c3ccc(Br)cc23)cc(OC)c1 | 12 | 2 | nt | 5.0* | -7 | -5 | 1
CCOc1ccc(/C=C(\C(=O)O)c2ccc(S(=O)(=O)N3CCOCC3)s2)cc1OC | 10 | 6 | -13 | 0 | -4 | -5 | nt
COc1ccc(CNC(=O)c2cccc3c(-c4cccnc4)coc23)cc1OC | 1 | nt | nt | 8.1* | nt | nt | 1
OC[C@@H]1CN(Cc2ccc(-c3ccccc3)cc2)C[C@H](n2cnc3c(NC4CCC4)ncnc32)O1 | 6 | nt | nt | 7.6* | nt | nt | 2
C[C@@H]1CCCCO[C@@H](CN(C)C(=O)CCC(F)(F)F)[C@@H](C)CN([C@H](C)CO)C(=O)c2cc(NS(=O)(=O)c3cccs3)ccc2O1 | 4 | nt | nt | nt | nt | nt | nt
Cc1onc(-c2ccccc2)c1C(=O)NCC1CCN(C(=O)C(=O)c2cccs2)CC1 | 1 | nt | nt | nt | nt | nt | nt
CCN(CC)S(=O)(=O)c1ccc2[nH]c(=O)cc(C(=O)Nc3cccc(C(C)=O)c3)c2c1 | 8 | 2 | 32 | 9.2* | nt | -5 | -1
N/C(=N\S(=O)(=O)c1ccccc1)c1ccc([N+](=O)[O-])cc1 | 0 | -1 | 13 | 0 | -13 | -5 | nt
Cc1ccccc1Cn1cc(CN2[C@H](Cc3ccccc3)COc3cc(Br)ccc3S2(=O)=O)nn1 | 9 | nt | nt | nt | nt | nt | nt
O=C(CSc1nnc(Cn2nnc3ccccc32)o1)N(Cc1ccc(Cl)cc1)c1ccccc1 | -4 | -2 | -27 | 6.4* | -13 | -5 | 0
O=[N+]([O-])c1ccc2nc(NN=Cc3ccc(O)cc3)sc2c1 | 22 | nt | nt | 0 | nt | nt | nt
CCCN(CC(=O)Nc1cc(Cl)cc(Cl)c1)CC(=O)Nc1ccc(F)c(F)c1F | 7 | 2 | -1 | 5.9* | -3 | 0 | 0
CC(=O)Nc1c(-c2ccc(F)cc2)nc2ncccn12 | 4 | nt | nt | nt | nt | nt | nt
CN(Cc1ccccc1)C(=O)OCc1cn(Cc2ccccc2C(F)(F)F)nn1 | -2 | nt | nt | nt | nt | nt | nt
CCOc1ccc(N2CC(C(=O)N3CCN(c4ccccn4)CC3)CC2=O)cc1 (configuration not stated) | -6 | -3 | nt | 10* | -1 | -7 | 10*
CC(C)Oc1cccc(-c2n[nH]c(=S)n2N=Cc2ccc(O)cc2O)c1 | 16 | nt | nt | nt | nt | nt | nt
CC(=O)N(C(C)=O)c1ncn(C)c1S(=O)(=O)Nc1ccccc1 | 2 | nt | nt | 0 | nt | nt | nt
Cc1nc(CCNC(=O)Cc2ccc(Cl)cc2)cs1 | 0 | -1 | -34 | 8.7* | -6 | -7 | 1
COc1ccc(CN2C(=O)C(CC(=O)NC3CCCC3)CC(C(=O)N(C(C)C)C(C)C)=C2C)cc1 (configuration not stated) | 0 | nt | nt | 5.0* | nt | nt | 1
